Source: PubChem BioAssay (EPA / NIEHS)
Some compounds were tested as several samples or in several runs, with calls that do not always agree. Active and inactive are the calls of the source. The calls were made as follows: active = hit-call score of the fitted dose curve at least 0.9, where 1 is the maximum; inactive = score below 0.9.

These compounds were tested against Myc proto-oncogene protein (Homo sapiens) (UniProt P01106) (assay: ATG_Myc_CIS: Attagene CIS-FACTORIAL HepG2 Assay for human Myelocytomatosis (Myc) Proto-Oncogene Transcription Factor (AID 2282990)). Settings: HepG2, Attagene cis-reporter transcription factor activity; actives raise or lower the signal.
Chain of Myc proto-oncogene protein (Homo sapiens) (P01106 whole entry, looked up): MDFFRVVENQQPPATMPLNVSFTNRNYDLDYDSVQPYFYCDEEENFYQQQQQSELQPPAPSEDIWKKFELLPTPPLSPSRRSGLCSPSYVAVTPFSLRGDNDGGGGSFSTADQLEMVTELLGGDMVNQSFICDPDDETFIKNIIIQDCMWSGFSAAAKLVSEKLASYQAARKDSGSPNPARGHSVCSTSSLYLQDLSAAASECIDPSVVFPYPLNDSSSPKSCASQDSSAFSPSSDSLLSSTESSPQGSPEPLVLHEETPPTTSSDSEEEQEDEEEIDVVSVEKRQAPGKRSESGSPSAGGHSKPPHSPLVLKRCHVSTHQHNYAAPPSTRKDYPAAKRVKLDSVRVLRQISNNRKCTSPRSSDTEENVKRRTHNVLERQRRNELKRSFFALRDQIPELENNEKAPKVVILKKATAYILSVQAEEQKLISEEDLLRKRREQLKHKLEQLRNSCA
Protocol: ATG_CIS is a cell-based, multiplexed-readout assay that uses HepG2, a human liver cell line, with measurements taken at 24 hours after chemical dosing in a 24-well plate.ATG_Myc_CIS is one of 52 assay component(s) measured or calculated from the ATG_CIS assay. It is designed to make measurements of mRNA induction, a form of inducible reporter, as detected with fluorescence intensity signals by Reverse transcription polymerase chain reaction (RT-PCR) and Capillary electrophoresis technology.Data from the assay component ATG_Myc_CIS was analyzed into 1 assay endpoint. This assay endpoint, ATG_Myc_CIS, was analyzed with bidirectional fitting relative to DMSO as the negative control and baseline of activity. Using a type of inducible reporter, measures of mRNA for gain or loss-of-signal activity can be used to understand the reporter gene at the transcription factor-level as they relate to the gene MYC. Furthermore, this assay endpoint can be referred to as a primary readout, because this assay has produced multiple assay endpoints where this one serves a reporter gene function. To generalize the intended target to other relatable targets, this assay endpoint is annotated to the dna binding intended target family, where the subfamily is basic helix-loop-helix leucine zipper.
Human liver HepG2 cells are transiently transfected with multiple reporter transcription units (MRTUs) in 6-well plates using FuGene 6 reagent (Roche; 3 ml FuGene/1 mg DNA). The MRTU constructs are regulated by a cis-regulating element (promoter). […] A major difference between the CIS and TRANS system is that in CIS activities of endogenous TFs are measured, whereas the TRANS assay evaluates changes in activities of exogenous, chimeric NR-Gal4 proteins. […] At the end of 24 hour incubation, total RNA was isolated using TriZol reagent (Invitrogen). The isolated RNA is then reverse-transcribed using oligo(dT) primer and Mo-MLV reverse transcriptase (Invitrogen) with DNAse I (Ambion) treatment for 30 min. The one-tenth of the produced cDNA was amplified by PCR using Taq DNA polymerase (Invitrogen) and two reporter sequence-specific primers. The PCR products were fluorescently labeled by primer extension with 6-arboxyfluorescein (6-FAM) 5'-labeled reporter sequence-specific primer (2 min at 95 C, 20 s at 68 C and 10 min at 72 C) and these products were digested with 5U of HpaI (New England Biolabs) for 2h at 37 C. The fragments were purified using Qiaquick PCR columns (Qiagen), analyzed on an ABI 3130xL genetic analyzer (Applied Biosystems) with peak positions identified by using a set of X-rhodamine (ROX)-labeled MapMarker1000 molecular weight standards (BioVentures). The raw capillary electrophoresis data was processed using Attagraph software (Attagene).

SMILES | outcome | AC50
CN(C)CCCN1c2ccccc2Sc2ccc(Cl)cc21 | inactive | –
COC(=O)CCCC(=O)OC | inactive | –
Cc1ccc(C(C)(C)C)c(O)c1 | – | 100 µM (active)
CCCCC(CC)CO (stereo not given) | inactive | –
O=C(Oc1ccccc1)c1cccc(C(=O)Oc2ccccc2)c1 | inactive | –
CCCCOC(=O)CCCCC(=O)OCCCC | inactive | –
CC(C)OC(=O)C(C)(C)Oc1ccc(C(=O)c2ccc(Cl)cc2)cc1 | inactive | –
Nc1nc(Cl)nc2c1ncn2[C@H]1C[C@H](O)[C@@H](CO)O1 | inactive | –
C=CCc1ccc(OC)c(OC)c1 | inactive | –
O=C1O[C@H]([C@H](O)CO)C(O)=C1O | inactive | –
CN(C)C(=O)NC1(c2ccccc2)CCN(CCC[C@]2(c3ccc(Cl)c(Cl)c3)CCCN(C(=O)c3ccccc3)C2)CC1 | – | 5.05 µM (active)
Cc1cc(Cc2ccc(N)c(C)c2)ccc1N | inactive | –
CCOCCOCCO | inactive | –
NC=O | inactive | –
CSc1ccc(Oc2ccc(S(N)(=O)=O)cc2CN(C)C)cc1C | inactive | –
CC(=O)O[C@]1(C(C)=O)CC[C@H]2[C@@H]3C=C(Cl)C4=CC(=O)[C@@H]5C[C@@H]5[C@]4(C)[C@H]3CC[C@@]21C | inactive | 164 µM (active)
Cc1cc(SC2=C(O)C[C@@](CCc3ccc(N)cc3)(C(C)C)OC2=O)c(C(C)(C)C)cc1CO | inactive | –
CC(=O)[C@@]1(O)CC[C@H]2[C@@H]3CCC4=CC(=O)CC[C@]4(C)[C@H]3CC[C@@]21C | inactive | –
C/C=C/C=C/C(=O)O | inactive | –
CC(=O)S[C@H](C(=O)N[C@H]1Cc2ccccc2[C@H]2CCC[C@@H](C(=O)O)N2C1=O)C(C)C | inactive | –

SMILES | outcome | AC50
CC(C)c1cccc(C(C)C)c1NC(=O)NS(=O)(=O)c1cc(C(C)(C)O)co1 | inactive | –
CCCCCCCCCCCCCCOS(=O)(=O)O | inactive | –
CCCCC(CC)COP(=O)(OCC(CC)CCCC)OCC(CC)CCCC (stereo not given) | inactive | –
N[C@@H](Cc1c[nH]c2ccccc12)C(=O)O | inactive | –
CC(=O)O | inactive | –
CN(C)CCCN(C)CCCN(C)C | inactive | –
Cc1occc(=O)c1O | inactive | –
C#CC(O)C(CC)CCCC (stereo not given) | inactive | –
Cc1ccc(-c2cc(C(F)(F)F)nn2-c2ccc(S(N)(=O)=O)cc2)cc1 | inactive | –
O=C(O)c1cccnc1 | inactive | –
C/C=C/c1ccc(OC)cc1 | inactive | –
CCCCc1nc2cccnc2n1Cc1ccc(-c2ccccc2-c2nnn[nH]2)cc1 | inactive | –
CCc1cc(C2=C(C(=O)O)N(c3ccccc3C(F)(F)F)S(=O)(=O)c3ccccc32)cc2c1OCO2 | inactive | –
COC(=O)CCC(=O)OC | inactive | –
CCN(CC)CCOc1ccc(C(=C(Cl)c2ccccc2)c2ccccc2)cc1 | inactive | –
CCCCCCCC(=O)OC | inactive | –
OCC(CO)n1cnc(-c2ccc(F)cc2)c1-c1ccnc(Oc2ccccc2)n1 | inactive | –
Cn1cnc2c1c(=O)[nH]c(=O)n2C | inactive | –
O=C(O)CN(CC(=O)O)CC(=O)O | inactive | –
